Laboratory results taken from PubChem BioAssay AID1159580 (chemical genetic matrix, 2015).
Values joined by “and” are separate entries in the source; they are usually repeats but may differ in a detail not shown here. Equal values may be shown once. Hit rate of the full screen: of about 5,500 compounds, about 2,000 (36%) were called active. Roughly 18% stayed inconclusive and do not appear here. Cut-off read from the data, not from the text of the source: active = normalized growth mostly below about 0.91 (no sharp cut-off); inconclusive = no clear call, values can overlap the other calls; inactive = mostly above about 0.92. Some of the results follow.

Assay: chemical genetic growth profiling, strain panel (AID 1159580);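 note: tested at 20 µM; growth read once vehicle control cultures reached saturation at 30 °C; 1 = growth at the plate median or of vehicle wells; lower values mean less growth of the strain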
Details: S. cerevisiae deletion strains, growth OD

Measured: normalized growth

Clc1ccc(CSC(Cn2ccnc2)c2ccc(Cl)cc2Cl)cc1 (stereo not given)
active: locus YAL021C, strain ccr4, hits give low values 0.067 | locus YAL026C, strain drs2, hits give low values 0.0648 | locus YAL030W, strain snc1, hits give low values 0.0596 | locus YBL061C, strain skt5, hits give low values 0.062 | locus YBR009C, strain hhf1, hits give low values 0.0601 | locus YBR021W, strain FUR4, hits give low values 0.0857 | locus YBR023C, strain chs3, hits give low values 0.0649 | locus YBR171W, strain sec66, hits give low values 0.076 | locus YBR229C, strain ROT2, hits give low values 0.0457 | locus YBR231C, strain swc5, hits give low values 0.064 | locus YBR279W, strain paf1, hits give low values 0.064 | locus YCL011C, strain gbp2, hits give low values 0.0611 | locus YCL016C, strain dcc1, hits give low values 0.0681 | locus YCL029C, strain bik1, hits give low values 0.0583 | locus YCL069W, strain vba3, hits give low values 0.0628 | locus YCR088W, strain abp1, hits give low values 0.0629 | locus YDL005C, strain med2, hits give low values 0.0743 | locus YDL035C, strain GPR1, hits give low values 0.0497 | locus YDL040C, strain nat1, hits give low values 0.059 | locus YDL074C, strain BRE1, hits give low values 0.0766 | locus YDL101C, strain DUN1, hits give low values 0.0543 | locus YDL134C, strain PPH21, hits give low values 0.048 | locus YDL185W, strain tfp1, hits give low values 0.0566 | locus YDL192W, strain arf1, hits give low values 0.0601 | locus YDR001C, strain nth1, hits give low values 0.0613 | locus YDR069C, strain doa4, hits give low values 0.0624 | locus YDR101C, strain arx1, hits give low values 0.0606 | locus YDR137W, strain rgp1, hits give low values 0.102 | locus YDR150W, strain NUM1, hits give low values 0.0543 | locus YDR159W, strain sac3, hits give low values 0.0874 | locus YDR162C, strain NBP2, hits give low values 0.0476 | locus YDR195W, strain ref2 0.129 | locus YDR297W, strain sur2, hits give low values 0.0568 | locus YDR318W, strain mcm21, hits give low values 0.0592 | locus YDR334W, strain swr1, hits give low values 0.0638 | locus YDR335W, strain msn5, hits give low values 0.0624 | locus YDR388W, hits give low values 0.0553 | locus YDR392W, strain spt3, hits give low values 0.0838 | locus YDR502C, strain sam2, hits give low values 0.0567 | locus YEL003W, strain gim4, hits give low values 0.054 | locus YEL037C, strain rad23, hits give low values 0.0579 | locus YEL061C, strain CIN8 (second series), hits give low values 0.0613 | locus YEL061C, strain CIN8, hits give low values 0.0475 | locus YER015W, strain faa2, hits give low values 0.0623 | locus YER016W, strain bim1, hits give low values 0.061 | locus YER110C, hits give low values 0.0729 | locus YER111C, strain swi4, hits give low values 0.0739 | locus YER155C, strain BEM2 (second series), hits give low values 0.0999 | locus YER155C, strain BEM2, hits give low values 0.0594 | locus YER167W, strain BCK2, hits give low values 0.0492 | locus YFR010W, strain ubp6, hits give low values 0.0712 | locus YGL078C, strain dbp3, hits give low values 0.0667 | locus YGL086W, strain mad1, hits give low values 0.0535 | locus YGL167C, strain pmr1, hits give low values 0.0756 | locus YGL173C, strain kem1, hits give low values 0.0697 | locus YGL227W, strain vid30, hits give low values 0.065 | locus YGL240W, strain doc1, hits give low values 0.0922 | locus YGL248W, strain PDE1, hits give low values 0.0451 | locus YGL253W, strain hxk2, hits give low values 0.0562 | locus YGR078C, strain PAC10, hits give low values 0.0475 | locus YGR135W, strain pre9, hits give low values 0.0572 | locus YGR229C, strain SMI1, hits give low values 0.0582 | locus YGR252W, strain gcn5, hits give low values 0.112 | locus YHR013C, strain ard1, hits give low values 0.101 | locus YHR027C, strain rpn1, hits give low values 0.0633 | locus YHR030C, strain SLT2, hits give low values 0.0493 and 0.0968 | locus YHR079C, strain IRE1 (second series), hits give low values 0.0556 | locus YHR079C, strain IRE1, hits give low values 0.104 | locus YHR094C, strain hxt1, hits give low values 0.0572 | locus YHR129C, strain ARP1, hits give low values 0.0541 | locus YHR142W, strain chs7, hits give low values 0.0779 | locus YHR200W, strain rpn10, hits give low values 0.0594 | locus YIL066C, strain RNR3, hits give low values 0.047 | locus YIL073C, strain SPO22, hits give low values 0.109 | locus YIL125W, strain kgd1, hits give low values 0.0629 | locus YIR030C, strain dcg1, hits give low values 0.0572 | locus YJL092W, strain hpr5, hits give low values 0.0607 | locus YJL095W, strain BCK1 (second series), hits give low values 0.0571 | locus YJL095W, strain BCK1, hits give low values 0.0582 and 0.0962 | locus YJL115W, strain asf1, hits give low values 0.0715 | locus YJL129C, strain trk1, hits give low values 0.0907 | locus YJL134W, strain LCB3, hits give low values 0.0474 | locus YJL154C, strain vps35, hits give low values 0.0605 | locus YJL164C, strain tpk1, hits give low values 0.0651 | locus YJL166W, strain qcr8, hits give low values 0.0602 | locus YJL168C, strain set2, hits give low values 0.0557 | locus YJL187C, strain SWE1 (second series), hits give low values 0.0452 | locus YJL187C, strain SWE1, hits give low values 0.0595 | locus YJR043C, strain POL32, hits give low values 0.0608 | locus YJR066W, strain TOR1, hits give low values 0.00124
